In PubChem BioAssay (NCATS):
“And” between values parts separate entries of the source, which are not always exact repeats. Equal values may be shown once. Records with an inconclusive call do not appear. Entries that show only a call come without a potency. A number with no mark means an inactive call. The source made the active and inactive calls. The call rests on the fitted dose curve; in most records, active means well fitted curve in the direction sought with a large enough effect; inconclusive means small, poorly fitted or top-dose-only effect, or another doubt; inactive means no such curve, though single readings can be large; an effect the other way counts as inactive or inconclusive.

Columns and labels:
[1] = qHTS of pediatric cancer cell lines to identify multiple opportunities for drug repurposing: Primary screen for DAOY cells (AID 1347090); further: nearly all actives have a fitted effect of over 55% in size; further: potency means the concentration at half of the fitted maximal effect
How it was run: (§1)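 Cell viability, CellTiter-Glo luminescence; 500-1,000 cells/well, 8- or 11-point titration, 48 h compound exposure at 37 degrees C, 5% CO2. Controls: DMSO neutral, bortezomib 2.3 µM final as positive.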

[2] = qHTS of pediatric cancer cell lines to identify multiple opportunities for drug repurposing: Primary screen for SJ-GBM2 cells (AID 1347091); further: potency means the concentration at half of the fitted maximal effect
How it was run: as §1

[3] = qHTS of pediatric cancer cell lines to identify multiple opportunities for drug repurposing: Primary screen for A673 cells (AID 1347092); further: nearly all actives have a fitted effect of over 45% in size; further: potency means the concentration at half of the fitted maximal effect
How it was run: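 Cells are plated, rested 5 h, dosed by pintool, incubated 48 h, then lysed with CellTiter-Glo and read by luminescence. DMSO is the neutral control; bortezomib at 2.3 uM final is the positive control.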

[4] = qHTS of pediatric cancer cell lines to identify multiple opportunities for drug repurposing: Primary screen for SK-N-MC cells (AID 1347093); further: potency means the concentration at half of the fitted maximal effect
How it was run: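 Metabolically active cells were quantified by ATP-dependent luminescence (CellTiter-Glo, 15 min at room temperature) following 48 h treatment. Cells had been plated at 500-1,000 per well and settled for 5 h beforehand.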

[5] = qHTS of pediatric cancer cell lines to identify multiple opportunities for drug repurposing: Primary screen for BT-37 cells (AID 1347094); further: potency means the concentration at half of the fitted maximal effect
How it was run: (§2)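 Luminescence from CellTiter-Glo served as readout of metabolically active cells after 48 h compound exposure. Titrations: MIPE 11-point, from 0.78 nM; NPC 8-point, from 0.59 nM (final). Concentration-response curves came straight from the primary screen.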

[6] = qHTS of pediatric cancer cell lines to identify multiple opportunities for drug repurposing: Primary screen for NB-EBc1 cells (AID 1347095); further: potency means the concentration at half of the fitted maximal effect
How it was run: as §2

[7] = qHTS of pediatric cancer cell lines to identify multiple opportunities for drug repurposing: Primary screen for U-2 OS cells (AID 1347096); further: nearly all actives have a fitted effect of over 50% in size
How it was run: (§3)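 Cells (500-1,000/well) rested 5 h, then received compounds for 48 h; metabolically active cells were measured by CellTiter-Glo luminescence. Final concentrations spanned up to 46 µM (MIPE, 11-point) or 0.59 nM-46 µM (NPC, 8-point) in primary screens, 11-point in follow-ups.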

[8] = qHTS of pediatric cancer cell lines to identify multiple opportunities for drug repurposing: Primary screen for Saos-2 cells (AID 1347097); further: nearly all actives have a fitted effect of over 40% in size; further: potency means the concentration at half of the fitted maximal effect
How it was run: as §2

[9] = qHTS of pediatric cancer cell lines to identify multiple opportunities for drug repurposing: Primary screen for SK-N-SH cells (AID 1347098); further: nearly all actives have a fitted effect of over 65% in size; further: potency means the concentration at half of the fitted maximal effect
How it was run: as §3

[10] = qHTS of pediatric cancer cell lines to identify multiple opportunities for drug repurposing: Primary screen for NB1643 cells (AID 1347099); further: nearly all actives have a fitted effect of over 50% in size; further: potency means the concentration at half of the fitted maximal effect
How it was run: as §2

Compound | Potency [1] | Potency [2] | Potency [3] | Potency [4] | Potency [5] | Potency [6] | Potency [7] | Potency [8] | Potency [9] | Potency [10]
Cc1cccc(C)c1NC(=O)CN1CCCC1=O | inactive | inactive | inactive | inactive | inactive | inactive | inactive | inactive | inactive | inactive
N[C@@H](Cc1ccc(N(CCCl)CCCl)cc1)C(=O)O | 16.8 µM (active) and 18.7 µM (active) | 2.64 µM (active) | 6.68 µM (active) and 5.9 µM (active) | 2.99 µM (active) and 2.35 µM (active) | 15.5 µM (active) and 15.3 µM (active) | 3.76 µM (active) and 235 nM (active) | inactive | 26.6 µM (active) and 16.6 µM (active) | – | 9.44 µM (active) and 16.6 µM (active)
NCC1(CC(=O)O)CCCCC1 | inactive | inactive | inactive | inactive | inactive | inactive | inactive | inactive | inactive | inactive
O=[N+]([O-])c1cc([As](=O)(O)O)ccc1O | inactive | inactive | inactive | inactive | inactive | inactive | inactive | inactive | inactive | inactive
CCCN1CCC[C@@H]2Cc3[nH]ncc3C[C@H]21 | inactive | inactive | inactive | inactive | inactive | inactive | inactive | – | inactive | inactive
CCC1(C2=NCCN2)Cc2ccccc2O1 (stereo not given) | inactive | inactive | inactive | inactive | inactive | inactive | inactive | inactive | – | inactive
O=C(NC(O)C(Cl)(Cl)Cl)NC(O)C(Cl)(Cl)Cl (stereo not given) | inactive | inactive | inactive | inactive | inactive | inactive | inactive | inactive | – | inactive
O=C1CC[C@@]2(O)[C@H]3Cc4ccc(O)c5c4[C@@]2(CCN3CC2CC2)[C@H]1O5 | inactive | inactive | inactive | – | inactive | inactive | inactive | inactive | inactive | –
c1ccc(C2CC2)c(OCC2=NCCN2)c1 | inactive | inactive | inactive | inactive | inactive | inactive | inactive | – | inactive | inactive
C[C@]12CCC(=O)C(O)=C1CC[C@@H]1[C@@H]2CC[C@]2(C)C(=O)CC[C@@H]12 | inactive | inactive | inactive | inactive | inactive | inactive | inactive | inactive | inactive | inactive
O=C1NCN(c2ccccc2)C12CCN(CC1COc3ccccc3O1)CC2 (stereo not given) | inactive | inactive | inactive | inactive | inactive | inactive | inactive | – | inactive | inactive
C=C(C)[C@H]1Cc2c(ccc3c2O[C@@H]2COc4cc(OC)c(OC)cc4[C@@H]2C3=O)O1 | 168 nM (active) and 296 nM (active) | 0.422 µM (active) | 106 nM (active) and 743 nM (active) | 299 nM (active) and 590 nM (active) | 777 nM (active) and 2.17 µM (active) | 3.35 µM (active) and 2.64 µM (active) | – | 944 nM (active) | – | –
Oc1ccccc1-c1ccccc1 | inactive | inactive | inactive | inactive | inactive | inactive | inactive | – | inactive | inactive
Cc1ccc2c(c1)C1CN(C)CCC1N2 (stereo not given) | inactive | inactive | inactive | inactive | inactive | – | inactive | – | inactive | inactive
C[C@@H]1O[C@@H](O[C@H]2C[C@@H](O)[C@]3(CO)[C@H]4[C@H](O)C[C@]5(C)[C@@H](C6=CC(=O)OC6)CC[C@]5(O)[C@@H]4CC[C@]3(O)C2)[C@H](O)[C@H](O)[C@H]1O | 29.6 nM (active) and 53.1 nM (active) | 18.7 nM (active) and 75 nM (active) | 46.9 nM (active) and 66.8 nM (active) | 16.6 nM (active) and 23.7 nM (active) | 15.3 nM (active) and 49 nM (active) | 74.3 nM (active) and 266 nM (active) | – | 59 nM (active) and 75 nM (active) | 152 nM (active) and 344 nM (active) | 187 nM (active) and 299 nM (active)
N[C@@H]1C[C@H]1c1ccccc1 | inactive | inactive | inactive | inactive | inactive | inactive | inactive | – | inactive | inactive
Cc1ccc(S(=O)(=O)N[C@@H](CCCCN)C(=O)CCl)cc1 | inactive | inactive | inactive | 21.1 µM (active) | inactive | inactive | inactive | – | inactive | inactive
CC(C)=CCOc1c2occc2cc2ccc(=O)oc12 | inactive | inactive | inactive | inactive | inactive | inactive | inactive | – | inactive | inactive
COC1(CS(=O)c2ccccc2)CCN(CCc2c[nH]c3ccc(F)cc23)CC1 (stereo not given) | inactive | inactive | inactive | inactive | – | inactive | inactive | inactive | – | inactive
CC1NCCOC1c1ccccc1 (stereo not given) | inactive | inactive | inactive | inactive | inactive | inactive | inactive | inactive | inactive | inactive
CCOP(=S)(OCC)Oc1cc(C)nc(C(C)C)n1 | inactive | inactive | inactive | inactive | inactive | inactive | inactive | inactive | inactive | inactive
COc1ccc(C(=O)c2c(C)n(CCN3CCOCC3)c3ccccc23)cc1 | inactive | inactive | inactive | inactive | inactive | inactive | inactive | inactive | inactive | inactive
